Data taken from PubChem BioAssay (NCI).
This is part of a sample that, as a whole, favours compounds with a hit. Of some 79,000 tested, about 15% had one in any assay. Calls of active or inactive are those of the source. No stated cut-off is given here; in the data, active means growth inhibition above about 70%; inactive means the rest.

What was measured:
[1] = NCI Yeast Anticancer Drug Screen. Data for the wt2 strain (AID 169);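 further: 0% = growth of vehicle-treated yeast cultures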; conditions: S. cerevisiae wt2 strain growth inhibition, active compounds read high
How it was run: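 Values express reduction in yeast growth under compound treatment, referenced to vehicle-treated cells.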

[2] = NCI Yeast Anticancer Drug Screen. Data for the mlh1 strain (AID 171);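 further: 0% = growth of vehicle-treated control cultures of the same strain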; conditions: S. cerevisiae mlh1 strain growth inhibition, active compounds read high
How it was run: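 Steps: expose the defined-mutant yeast strain to compound; expose a parallel culture to vehicle; measure growth; express compound effect as inhibition relative to the vehicle culture.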

[3] = NCI Yeast Anticancer Drug Screen. Data for the sgs1 strain (AID 173);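 further: 0% = growth of vehicle-only control cultures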; conditions: S. cerevisiae sgs1 mutant, active compounds read high
How it was run: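 Treat defined-mutant yeast with compound; measure growth; calculate inhibition relative to vehicle-treated cells.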

[4] = NCI Yeast Anticancer Drug Screen. Data for the mlh1 rad18 strain (AID 175); conditions: S. cerevisiae mlh1 rad18 strain growth inhibition, active compounds read high
How it was run: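 Test agents were incubated with a yeast strain of defined genotype (DNA damage repair defect). Inhibition of growth was derived by comparison with vehicle-exposed cultures.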

[5] = NCI Yeast Anticancer Drug Screen. Data for the rad18 strain (AID 177); conditions: S. cerevisiae rad18 mutant growth inhibition, active compounds read high
How it was run: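 A genetically defined yeast mutant impaired in DNA damage repair was treated with test compounds, then its growth was measured against cultures receiving vehicle alone.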

[6] = NCI Yeast Anticancer Drug Screen. Data for the rad52 strain (AID 147);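 further: 0% = growth of vehicle-treated control cultures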; conditions: S. cerevisiae rad52 mutant growth inhibition, active compounds read high
How it was run: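 Screen used a yeast mutant impaired in DNA repair. After compound exposure, growth was measured. Values reflect inhibition compared with vehicle-treated cells.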

[7] = NCI Yeast Anticancer Drug Screen. Data for the wt1 strain (AID 149);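 further: 0% = growth of vehicle-treated wt1 cultures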; conditions: S. cerevisiae wt1 strain (SPY 50644) growth inhibition, active compounds read high
How it was run: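 Readout: yeast growth inhibition, normalised to vehicle controls, in the wt1 strain exposed to test compounds.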

[8] = NCI Yeast Anticancer Drug Screen. Data for the rad50EPP+ strain (AID 151);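 further: 0% = growth of vehicle-treated control cultures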; conditions: S. cerevisiae rad50 mutant strain, active compounds read high
How it was run: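 Exposing the rad50EPP+ strain to each compound, growth was compared with vehicle-only cultures to give inhibition.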

[9] = NCI Yeast Anticancer Drug Screen. Data for the mgt1 strain (AID 153); conditions: S. cerevisiae mgt1 mutant growth inhibition, active compounds read high
How it was run: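 Genetically defined yeast (mgt1) treated with compound; inhibition of growth expressed against vehicle-treated controls.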

[10] = NCI Yeast Anticancer Drug Screen. Data for the rad50 strain (AID 155);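 further: 0% = growth of vehicle-only cultures of the same strain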; conditions: S. cerevisiae rad50 strain growth inhibition, active compounds read high
How it was run: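 Compounds were tested on a yeast strain with an engineered DNA damage repair alteration; the reported value is growth inhibition normalised to vehicle treatment.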

[11] = NCI Yeast Anticancer Drug Screen. Data for the mec2-1 strain (AID 157); conditions: S. cerevisiae mec2-1 strain, active compounds read high
How it was run: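 Readout is yeast growth inhibition, normalised to vehicle-treated controls, in the mec2-1 strain exposed to compound.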

[12] = NCI Yeast Anticancer Drug Screen. Data for the rad14 strain (AID 159);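 further: 0% = growth of vehicle-treated control cultures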; conditions: S. cerevisiae rad14 strain growth inhibition, active compounds read high
How it was run: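 Compound-treated yeast with a defined DNA-repair lesion; growth inhibition normalised to vehicle-treated cultures.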

[13] = NCI Yeast Anticancer Drug Screen. Data for the sgs1 mgt1 strain (AID 161);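 further: 0% = growth of cultures given vehicle only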; conditions: S. cerevisiae sgs1 mgt1 strain, active compounds read high
How it was run: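 Compounds are added to genetically altered yeast, and growth is compared with cultures given vehicle alone to give percent inhibition.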

[14] = NCI Yeast Anticancer Drug Screen. Data for the CLN2oe strain (AID 163);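 further: 0% = growth of vehicle-only control cultures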; conditions: S. cerevisiae CLN2oe strain, active compounds read high
How it was run: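 Values reflect how much compound exposure reduced yeast growth, referenced to vehicle-exposed cells. Assay organism is a strain with a defined genetic change affecting cell-cycle control.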

[15] = NCI Yeast Anticancer Drug Screen. Data for the cln2 rad14 strain (AID 165);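 further: 0% = growth equal to vehicle treated cultures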; conditions: S. cerevisiae cln2 rad14 strain, active compounds read high
How it was run: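 Relative to vehicle controls, growth inhibition of compound-treated cln2 rad14 yeast was recorded.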

[16] = NCI Yeast Anticancer Drug Screen. Data for the bub3 strain (AID 167); conditions: S. cerevisiae bub3 mutant strain, active compounds read high
How it was run: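 Growth of a checkpoint-deficient yeast mutant is measured after compound exposure. Values represent inhibition relative to vehicle.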

[17] = at 5.0 µM (retest, dose inferred, filed as 0.5)
[18] = at 50.0 µM (retest, dose inferred, filed as 5.0)

Measured: growth inhibition

COc1ccc(/C=C2\SC(=S)N(/C=C/c3nc4ccccc4[nH]c3=O)C2=O)cc1OC
active: [1]; at 33.0 µM 80% | [1]; at 100.0 µM 94% | [2]; at 33.0 µM 76% | [2]; at 100.0 µM 91% | [3]; at 33.0 µM 85% | [3]; at 100.0 µM 94% | [5]; at 100.0 µM 85%
inactive: [1]; at 1.2 µM 1% | [1]; at 3.7 µM 3% | [1]; at 11.0 µM 28% | [2]; at 1.2 µM 1% | [2]; at 3.7 µM 5% | [2]; at 11.0 µM 28% | [3]; at 1.2 µM 5% | [3]; at 3.7 µM 14% | [3]; at 11.0 µM 43% | [4]; [17] -11% | [4]; [18] 33% | [4]; at 50.0 µM 61.6% | [5]; at 1.2 µM 10% | [5]; at 3.7 µM 20% | [5]; at 11.0 µM 39% | [5]; at 33.0 µM 67%

O=C1c2ccccc2C(=O)c2c(NC3CCCCC3)ccc(Nc3ccc(S(=O)(=O)O)cc3)c21
active: [8]; at 33.0 µM 80% | [9]; at 33.0 µM 81% | [10]; at 50.0 µM 79.2% | [11]; at 50.0 µM 77% | [12]; at 100.0 µM 71% | [13]; [18] 85% | [13]; at 50.0 µM 77.2% | [16]; at 50.0 µM 70.3% | [1]; at 33.0 µM 80% | [2]; at 100.0 µM 71% | [3]; at 33.0 µM 79% | [3]; at 100.0 µM 72% | [4]; [18] 72% | [4]; at 50.0 µM 82.9%
inactive: [6]; at 1.2 µM -5% | [6]; at 3.7 µM -5% | [6]; at 11.0 µM -5% | [6]; at 33.0 µM 37% | [6]; at 100.0 µM 49% | [7]; at 1.2 µM -1% | [7]; at 3.7 µM -5% | [7]; at 11.0 µM -7% | [7]; at 33.0 µM 10% | [7]; at 100.0 µM 33% | [8]; at 1.2 µM -2% | [8]; at 3.7 µM 5% | [8]; at 11.0 µM 56% | [8]; at 100.0 µM 63% | [9]; at 1.2 µM -2% | [9]; at 3.7 µM -1% | [9]; at 11.0 µM -2% | [9]; at 100.0 µM 68% | [10]; at 1.2 µM 0% | [10]; at 3.7 µM -2% | [10]; [17] 8% | [10]; at 11.0 µM 9% | [10]; at 33.0 µM 27% | [10]; [18] 62% | [10]; at 100.0 µM 44% | [11]; at 1.2 µM 1% | [11]; at 3.7 µM -5% | [11]; [17] -14% | [11]; at 11.0 µM -5% | [11]; at 33.0 µM 14% | [11]; [18] 59% | [11]; at 100.0 µM 48% | [12]; at 1.2 µM 2% | [12]; at 3.7 µM -4% | [12]; at 11.0 µM 2% | [12]; at 33.0 µM 48% | [13]; [17] -13% | [14]; at 1.2 µM -5% | [14]; at 3.7 µM 4% | [14]; at 11.0 µM -5% | [14]; at 33.0 µM 1% | [14]; at 100.0 µM 18% | [15]; [17] -13% | [15]; [18] -4% | [15]; at 50.0 µM 59% | [16]; at 1.2 µM -2% | [16]; at 3.7 µM -4% | [16]; [17] 6% | [16]; at 11.0 µM 5% | [16]; at 33.0 µM 36% | [16]; [18] 46% | [16]; at 100.0 µM 30% | [1]; at 1.2 µM -3% | [1]; at 3.7 µM -4% | [1]; at 11.0 µM 5% | [1]; at 100.0 µM 62% | [2]; at 1.2 µM -2% | [2]; at 3.7 µM -3% | [2]; at 11.0 µM 5% | [2]; at 33.0 µM 50% | [3]; at 1.2 µM -1% | [3]; at 3.7 µM -2% | [3]; at 11.0 µM 23% | [4]; [17] 5% | [5]; at 1.2 µM -2% | [5]; at 3.7 µM -13% | [5]; at 11.0 µM -1% | [5]; at 33.0 µM 40% | [5]; at 100.0 µM 46%
